Results on 16 compounds are retold here after PubChem BioAssay.

Assay [1] relates to Plasmodium falciparum Sir2 (PF13_0152, Sir2A). Kind of assay: pfSir2 binders on small-molecule microarrays, primary screen, biochemical, small-molecule microarray, 635 nm fluorescence (AID 1098).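 Further: score merges spot fluorescence intensity with its signal-to-noise ratio.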 The settings on record: small-molecule microarray binding, fluorescence 635 nm; higher = more signal.
The nature of assay [2]: small-molecule microarray binders of probe aDKK1, primary screen, biochemical, biotinylated probe, 635/667 nm fluorescence (AID 1099).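 Further: score merges 667nm spot fluorescence with signal to noise across triplicate slides; reference of the scale not given here.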 The settings on record: higher = more signal.
Assay [3] can be described thus: small-molecule microarray binders of probe aCHRDL2, primary screen, biochemical, biotinylated probe, 635/667 nm fluorescence (AID 1100). The settings on record: higher = more signal.
Assay [4] in a line: splicing luciferase reporter signal modulators, primary screen, spliceosome inhibition project, cell-based, HEK293, splice +/- reporter (AID 1101).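 Further: HEK293 cells carrying a splicing-competent luciferase reporter gene; test concentration not given here.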 The settings on record: luminescence, 24 h, higher = more signal, called active from +8 up or from −8 down. (Reporter assays use an easily measured gene product as a stand-in for the process of interest.)
In assay [5] the target is Fibroblast growth factor 10 (Homo sapiens) (UniProt O15520). In words: FGF10 binders on small-molecule microarrays, primary screen, biochemical, small-molecule microarray, 635 nm fluorescence (AID 1102). The settings on record: FGF10 binding, fluorescence 635 nm, higher = more signal.
Chain of Fibroblast growth factor 10 (Homo sapiens) (O15520 whole entry, looked up): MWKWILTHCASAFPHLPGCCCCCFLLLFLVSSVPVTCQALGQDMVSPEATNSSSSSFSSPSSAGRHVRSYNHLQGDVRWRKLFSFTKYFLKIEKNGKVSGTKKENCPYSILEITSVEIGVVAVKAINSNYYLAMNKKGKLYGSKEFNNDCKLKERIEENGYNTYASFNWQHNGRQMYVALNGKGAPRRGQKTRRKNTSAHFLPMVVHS
Assay [6] concerns glycogen synthase kinase-3 (GSK3A per assay name; protocol says GSK3B). Kind of assay: GSK3 binders on small-molecule microarrays, primary screen, biochemical, small-molecule microarray, 635 nm fluorescence, GSK3A (AID 1103). Further: the record names both GSK3A and GSK3B. The settings on record: small-molecule microarray binding, fluorescence 635 nm; higher = more signal.
The target of assay [7] is Epidermal growth factor receptor (Homo sapiens) (UniProt P00533). In words: EGFR binders on small-molecule microarrays, primary screen, biochemical, small-molecule microarray, 635 nm fluorescence (AID 1104).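 Further: score merges 667 nm emission intensity with spot signal to noise over triplicate slides.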 The settings on record: EGFR binding, higher = more signal.
Chain of Epidermal growth factor receptor (Homo sapiens) (P00533 whole entry, looked up): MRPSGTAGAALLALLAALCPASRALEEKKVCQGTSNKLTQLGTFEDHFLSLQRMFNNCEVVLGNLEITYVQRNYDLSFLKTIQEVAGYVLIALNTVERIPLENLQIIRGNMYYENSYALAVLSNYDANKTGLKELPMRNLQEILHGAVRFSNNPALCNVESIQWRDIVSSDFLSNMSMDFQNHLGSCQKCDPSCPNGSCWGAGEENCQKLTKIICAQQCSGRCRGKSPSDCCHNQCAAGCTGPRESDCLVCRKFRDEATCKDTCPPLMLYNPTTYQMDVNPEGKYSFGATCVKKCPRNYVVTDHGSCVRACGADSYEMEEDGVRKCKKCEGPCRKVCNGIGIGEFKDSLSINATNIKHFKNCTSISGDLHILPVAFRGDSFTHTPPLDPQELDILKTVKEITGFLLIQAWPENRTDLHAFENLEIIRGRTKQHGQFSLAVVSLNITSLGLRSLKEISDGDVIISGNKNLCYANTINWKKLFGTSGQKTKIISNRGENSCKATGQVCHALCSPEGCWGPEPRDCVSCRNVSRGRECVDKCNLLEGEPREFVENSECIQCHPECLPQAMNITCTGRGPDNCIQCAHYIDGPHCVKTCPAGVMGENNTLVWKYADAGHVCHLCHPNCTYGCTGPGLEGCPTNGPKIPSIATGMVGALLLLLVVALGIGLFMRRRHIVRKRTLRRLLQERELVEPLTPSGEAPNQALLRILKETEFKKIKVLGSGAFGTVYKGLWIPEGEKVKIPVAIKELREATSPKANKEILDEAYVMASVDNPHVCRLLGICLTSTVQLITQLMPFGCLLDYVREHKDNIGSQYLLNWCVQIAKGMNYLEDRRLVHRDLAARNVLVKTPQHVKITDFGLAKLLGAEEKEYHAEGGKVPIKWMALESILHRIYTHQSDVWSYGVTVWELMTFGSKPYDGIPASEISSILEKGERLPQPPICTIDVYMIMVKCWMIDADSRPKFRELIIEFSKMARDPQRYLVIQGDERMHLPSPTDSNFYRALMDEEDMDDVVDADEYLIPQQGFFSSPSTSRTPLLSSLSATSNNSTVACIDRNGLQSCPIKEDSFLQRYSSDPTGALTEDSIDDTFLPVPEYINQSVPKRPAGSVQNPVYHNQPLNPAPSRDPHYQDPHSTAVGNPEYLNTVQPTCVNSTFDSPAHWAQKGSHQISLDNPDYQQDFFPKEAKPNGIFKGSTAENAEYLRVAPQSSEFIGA
In assay [8] the target is Follistatin-related protein 3 (Homo sapiens) (UniProt O95633). In words: FSTL3 binders on small-molecule microarrays, primary screen, biochemical, small-molecule microarray, 635 nm fluorescence (AID 1105).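 Further: score merges emission near 667 nm and signal to noise per printed spot across three slides.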 The settings on record: FSTL3 binding, higher = more signal.
Chain of Follistatin-related protein 3 (Homo sapiens) (O95633 whole entry, looked up): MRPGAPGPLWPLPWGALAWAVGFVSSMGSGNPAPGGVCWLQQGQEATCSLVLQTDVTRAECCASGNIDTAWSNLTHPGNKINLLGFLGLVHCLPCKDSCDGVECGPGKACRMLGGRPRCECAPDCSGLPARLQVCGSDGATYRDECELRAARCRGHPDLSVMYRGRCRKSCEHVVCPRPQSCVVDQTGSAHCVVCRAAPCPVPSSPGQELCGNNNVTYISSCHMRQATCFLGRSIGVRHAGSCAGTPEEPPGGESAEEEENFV
The target in assay [9] is Dickkopf-related protein 1 (Homo sapiens) (UniProt O94907). Kind of assay: DKK1 binders on small-molecule microarrays, primary screen, biochemical, small-molecule microarray, 635 nm fluorescence scan (AID 1106).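 Further: score merges emission near 667 nm with signal to noise over three replicate slides.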 The settings on record: DKK1 binding, higher = more signal.
Chain of Dickkopf-related protein 1 (Homo sapiens) (O94907 whole entry, looked up): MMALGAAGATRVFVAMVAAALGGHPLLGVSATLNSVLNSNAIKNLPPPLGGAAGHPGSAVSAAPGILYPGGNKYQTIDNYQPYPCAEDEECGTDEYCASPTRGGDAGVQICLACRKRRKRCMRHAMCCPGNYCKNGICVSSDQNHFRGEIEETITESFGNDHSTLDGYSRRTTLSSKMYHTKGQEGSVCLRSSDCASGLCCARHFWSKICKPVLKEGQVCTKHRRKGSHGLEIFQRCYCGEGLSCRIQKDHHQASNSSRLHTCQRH
Assay [10] deals with Inhibin beta A chain (activin A). Kind of assay: INHBA (activin A) binders on microarrays, primary screen, biochemical, small-molecule microarray, 635 nm fluorescence scan (AID 1107).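 Further: mouse activin A protein probed at 4.33 µg/mL on printed slides; score merges bound-protein fluorescence near 667 nm with spot signal-to-noise.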 The settings on record: small-molecule microarray binding, higher = more signal.

Active and inactive are the calls of the source.

Take `COc1ccc(C(O)C2C=CC3C(=O)N(c4ccccc4)C(=O)C3N2Nc2ccccc2F)cc1OCc1ccccc1` (stereo not given): the composite z-score in [1] worked out at 1.21; in assay [2] it was 1.21; in [3], 1.08; in [5] it was 0.771; in assay [6], 0.693; in assay [7], 0.0115. Besides, the composite z-score in [8] was 0.711; in assay [9] it was -0.633; in [10] it was 1.35. Besides, in assay [4], the z-score was 0.249 (inactive).
As to `CCc1oc(CC[C@@H](CO)NC(=O)NCCn2cc(C3(O)CCCCC3)nn2)c(C(=O)OC)c1C(=O)OC`, the composite z-score in assay [1] was 0.832; in assay [2] it was -0.0378; in [3], -0.402; in assay [5], 1.13; in assay [6], 0.972; in assay [7], 0.717. In addition, the figures for the composite z-score in [8], in assay [9] and in assay [10] were 1.33, 0.887 and 0.289, respectively. For the same compound, the z-score in [4] is -0.0596 (inactive).
`COc1cc2c(cc1O)C(C1CC1)N(Cc1cc3c(cc1Br)OCO3)CC2` (stereo not given): the composite z-score in assay [1] was 0.802; in [2], -0.197; in assay [3] it was 0.655; in assay [5], -1.02; in assay [6] it was -1.26; in [7], -1.12. For the same compound, the composite z-score in assay [8] was -1.35; in [9], -0.948; in assay [10] it was -0.13. Moreover, the z-score in [4] is -0.39 (inactive).
With `COCCOC(=O)N1C(=O)[C@@]2(c3cc(C#CC4=CCCCC4)ccc31)[C@H](C(=O)Nc1nc3ccccc3s1)[C@H]1C(=O)O[C@H](c3ccccc3)[C@H](c3ccccc3)N1[C@@H]2c1ccc(OCCO)cc1`, the composite z-score in assay [1] was 0.687; in [2], -0.0057; in assay [3], 0.235; in assay [5], 0.945; in assay [6] it was 1.21; in assay [7], 0.36. For the same compound, the composite z-score in assay [8] was found to be 0.908; in assay [9], 0.495; in assay [10], 0.91. Besides, the z-score in assay [4] was 0.000305 (inactive).
Take `CCCCN1CC=CC23O[C@@H]4/C=C\CCC(C)OC(=O)C4[C@H]2C(=O)N(CCCCCO)[C@@H]3C1=O` (stereo not given in full): the composite z-score was 0.0665 in assay [1]; -0.267 in assay [2]; 0.421 in [3]; -1.28 in assay [5]; -0.577 in assay [6]; -0.762 in assay [7]. For the same compound, the composite z-score in assay [8] was -0.668; in [9] it was -1.41; in [10] it was -0.323. For the same compound, in assay [4], the z-score was -0.259 (inactive).
Consider `CN(C)CCCCCCNC(=O)[C@@H]1C[C@@H]2C(=O)N[C@@H](CCCCN)C(=O)N2[C@@H]1c1cccc(OCCO)c1`, for which the composite z-score amounted to 1.96 in [1]; 2.69 in assay [2]; 1.65 in assay [3]; 1.59 in assay [5]; 1.47 in assay [6]; 1.11 in assay [7]. Besides, the values for the composite z-score in assay [8], in assay [9] and in assay [10] were 1.66, 2.13 and 1.55, respectively. Moreover, in assay [4], the z-score is -1.56 (inactive).
Turning to `COc1cc(OC)c(C(O)C2C=CC3C(=O)NC(=O)C3N2Nc2ccc(Cl)cc2Cl)cc1Br` (stereo not given), the composite z-score was 1.38 in assay [1]; 2.08 in assay [2]; 1.16 in assay [3]; 0.0245 in assay [5]; 0.0735 in [6]; -0.142 in assay [7]. Further, the composite z-score in assay [8] is 0.498; in [9], -0.985; in assay [10] it was 0.312. Moreover, the z-score in assay [4] was 2.41 (inactive).
Turning to `CCCCC=C[C@@H](NC(=O)Oc1cccc(C(F)(F)F)c1)c1ccccc1`, the composite z-score in [1] turned out to be 0.495; in [2] it was 1.45; in assay [3], 0.879; in assay [5] it was 1.09; in assay [6], 0.992; in assay [7], 0.185. The composite z-score in [8] is 0.719; in assay [9], -0.432; in assay [10] it was 1.16. The z-score in assay [4] is -1.75 (inactive).
In the case of `C[N+](C)(C)CCCC[C@@H]1NC(=O)[C@@H]2C[C@H](C(=O)NCCCCCN)[C@H](c3cccc(OCCO)c3)N2C1=O`, the composite z-score was 1.07 in assay [1]; 0.0277 in assay [2]; 0.356 in assay [3]; 1.12 in assay [5]; 1.3 in assay [6]; -0.167 in [7]. Further, the composite z-score in assay [8] was -0.144; in assay [9], -0.17; in assay [10], -0.68. Further, the z-score in assay [4] is -0.657 (inactive).
Turning to `CC[C@@H]1C=C(C(=O)O)[C@H](c2ccco2)N1S(=O)(=O)c1ccc(C)cc1`, the composite z-score in [1] was 1.37; in assay [2], -0.0292; in assay [3], 0.333; in assay [5], 0.0314; in assay [6], 0.175; in [7], -0.832. Further, the composite z-score was determined as 0.291 in [8], 0.128 in assay [9] and 1.23 in assay [10]. Besides, in [4], the z-score is 0.447 (inactive).
Consider `COC(=O)c1c(CC[C@@H](CO)NC(=O)N2CCC[C@H]2Cn2cc(-c3ccccn3)nn2)oc(C(C)=O)c1C(=O)OC`, for which the composite z-score is 1.23 in assay [1]; -0.238 in assay [2]; -0.337 in assay [3]; 0.0437 in assay [5]; 0.209 in assay [6]; 0.0417 in assay [7]. For the same compound, the composite z-score in assay [8] is -0.144; in [9], -0.17; in [10] it was 0.113. In addition, the z-score in assay [4] was -1.25 (inactive).
For `COCCCN1C(=O)[C@@]2(Cc3ccccc31)c1ccccc1C(=O)N(Cc1ccccc1C(F)(F)F)[C@H]2c1ccc(CO)cc1`, the composite z-score in assay [1] is 1.13; in assay [2] it was -0.106; in assay [3], -0.563; in [5] it was 0.94; in [6], 0.561; in [7], 0.12. The values for the composite z-score in [8], in assay [9] and in [10] were 0.919, 0.756 and 0.915, respectively. In assay [4], the z-score is 0.498 (inactive).
Turning to `C=C(COC)/C(=C/C[C@H](OC(=O)c1ccncc1)c1ccc(OCCO)cc1)c1cnc2ccccc2c1`, the composite z-score was 1.24 in [1]; 0.159 in [2]; -0.106 in assay [3]; 1.36 in assay [5]; 1.07 in [6]; 1.26 in assay [7]. Besides, the composite z-score in assay [8] is 1.55; in assay [9] it was 1.01; in [10], 1.61. The z-score in assay [4] was -1.02 (inactive).
As to `CC(=O)NCCCC[C@@H]1NC(=O)[C@@H]2C[C@H](C(=O)NCCCCN(C)C)[C@H](c3cccc(OCCO)c3)N2C1=O`, the composite z-score in assay [1] was 1.4; in [2], -0.0978; in [3], 0.529; in assay [5], 0.556; in assay [6], 0.117; in assay [7] it was -0.12. The results for the composite z-score in assay [8], in [9] and in assay [10] were 0.227, 0.0332 and -0.609, respectively. Also, the z-score in assay [4] is 0.805 (inactive).
Regarding `O=C1O[C@H](c2ccccc2)[C@H](c2ccccc2)N2[C@H]1[C@@H](C(=O)NC[C@H](O)c1ccccc1)[C@]1(C(=O)Nc3ccccc31)[C@H]2c1ccc(OCCO)cc1`, the composite z-score was 0.884 in [1]; 0.569 in [2]; 0.672 in [3]; 0.745 in assay [5]; 1.23 in [6]; -0.0151 in assay [7]. Moreover, the composite z-score in [8] came to 0.464; in assay [9], 0.289; in assay [10] it was 0.286. Further, the z-score in assay [4] is 0.985 (inactive).
Consider `COCCOC(=O)N1C(=O)[C@@]2(c3ccccc31)[C@H](c1ccc(O)cc1)N1[C@H](c3ccccc3)[C@H](c3ccccc3)OC(=O)[C@H]1[C@@H]2C(=O)NC[C@H](O)c1ccccc1`, for which the composite z-score in assay [1] was 1.12; in assay [2] it was -0.0866; in assay [3], -0.0184; in [5] it was 0.12; in assay [6] it was 0.191; in [7] it was -0.291. For the same compound, the composite z-score was -0.195 in assay [8], -0.341 in assay [9] and -0.202 in assay [10]. For the same compound, in assay [4], the z-score is -1.07 (inactive).
